Results as given in PubChem BioAssay (EPA / NIEHS).
Activity calls are given as the source filed them. Rule for the calls: active = hit-call score of the fitted dose curve at least 0.9, where 1 is the maximum; inactive = score below 0.9.

Each compound was assayed on Cyclin D1 (CCND1), CCND1 (gene 595) (assay: LTEA_HepaRG_CCND1: Life Technologies and Expression Analysis (LTEA) Assay for Cyclin D1 (CCND1) using HepaRG (AID 2283451;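 for AC50: TaqMan qRT-PCR transcript level normalised to ACTB GAPDH and POLR2A housekeeping genes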)). Conditions: mRNA level, 48 h; actives raise or lower the signal.
Method: LTEA_HepaRG is a cell based, multiplexed-readout assay that uses HepaRG, a human liver cell line, with measurements taken at 48 hours after chemical dosing on a 96-well plate.LTEA_HepaRG_CCND1 is one of 102 assay component(s) measured in the LTEA HepaRG cell culture assay. It is a marker of Cell proliferation, survival, death.Data from the assay component LTEA_HepaRG_CCND1 was analyzed into 1 endpoint. This assay endpoint, LTEA_HepaRG_CCND1, was analyzed with bidirectional fitting relative to DMSO as the negative control and baseline of activity. Using a type of inducible reporter, measures of mRNA induction for gain or loss-of-signal activity can be used to understand regulation of transcription factor activity. To generalize the intended target to other relatable targets, this assay endpoint is annotated to the cell cycle intended target family, where the subfamily is Cell proliferation, survival, death.
A total of 1060 chemcials from the ToxCast library were tested in eight-point concentration-response experiments. Cell culture and cytotoxicity assays were conducted at Thermo Fisher Scientific's Custom Services facility (Madison, WI). A single lot of human HepaRG cells (Thermo Fisher Scientific, Frederick, MD) was used for the cell culture experiments. 96-well format collagen type I coated plates of human HepaRG cells were prepared using established methods. Briefly, cryopreserved HepaRG cells were thawed, plated at a density of approximately 100,000 cells/well in HepaRG Thaw, Plate, and General Purpose media (HPRG770, Thermo Fisher Scientific), and incubated for 48 hours. 0.5% DMSO was selected as vehicle control to balance the requisite need of DMSO in HepaRG cultures to maintain differentiation (for example, baseline metabolism, proportions of hepatocytes vs. cholangiocytes), while enabling further hepatic receptor pathway activation (for example, PXR and CAR) in response to chemical exposure. 48 hours after plating, the culture medium was replaced with HepaRG Serum-Free Incudtion Media. Cells were exposed to each test chemical in duplicate and maintained in CO2 incubators for another 48 hours. Chemical plates were thawed to room temperature and 200x concentrations of treatment groups were prepared. 8-point conentration-reponse curves were made with the highest exposure at 100 uM, followed by half-log dilutions, all in 0.5% DMSO. Each test plate contained variouse controls, induction positive controls (1mM phenobarbital), cytotoxicity positive controls ([…] aflatoxin B1), vehicle controls (0.5% DMSO), and total lysis controls (0.5% DMSO). Cell morphology images were taken using an Essen IncuCyte FLR automated microscope, with six 96-well plates imaged in about 24 minutes. Images were captured and exported and JPEG files. Spent culture media was transfered to black-well plates for the LDH assay, and remaining media was sorted at -80 C for later use. Cells were treated with RLT buffer and frozen until shipped for gene expression analysis. Total RNA was isolated from the cell suspension in 75 uL of Buffer RLT (Qiagen, Germantown, MD 20874) by Quintiles/Expression Analysis (Durham, NC) using a custom isolation procedure. Total RNA from each plate well was transferred to a preamplification plate. Fluidigm's 96.96 Dynamic ArrayTM (Fluidigm, Amsterdam, the Netherlands) technology was used for gene expression analyses by quantitative reverse transcription polymerase chain reaction (qRT-PCR, performed by Quintiles/Expression Analysis, Durham, NC)89. Standard TaqManTM Assays (Applied Biosystems/ThermoFisher Scientific, Foster City, CA) were used to assess the expression of 93 genes selected based on their selectivity and sensitivity to important hepatic receptors known to be modulated by environmental chemicals; importance in human hepatocyte functionality; and hepatotoxicity. […]
With OCCN(CCO)CCO the outcome was “inactive”.
With Clc1cccc(Cl)c1 the outcome was “inactive”.
With CC(C)(C)c1ccccc1O the outcome was “inactive”.
CC(C)O.CC(C)O.OCCN(CCO)CCO.OCCN(CCO)CCO.[Ti] was tested, and the outcome was “inactive”.
With O=C(O)C1(c2ccc3c(c2)OC[C@H](Cc2ccc(-c4ccccc4)cc2)[C@H]3O)CCCC1 the outcome was “inactive”.
For Oc1cc(Cl)c(Cl)cc1Cl, the outcome was “inactive”.
In the case of Cc1cc(C)cc(C)c1, the outcome is reported as “inactive”.
N#Cc1cccnc1 was tested, and the outcome was “inactive”.
For Clc1cccc(Cl)c1Cl, the outcome was “inactive”.
With O=C(N[C@H]1CN2CCC1CC2)c1ccc2c(c1)OCCO2 the outcome was “inactive”.
For Oc1c(Cl)cc(Cl)cc1Cl, the outcome was “inactive”.
CN(C)C(=S)S was tested, and the outcome was “inactive”.
In the case of CCCCCCCCCCCCc1cccc(S(=O)(=O)O)c1, the AC50 is reported as 45 µM (active).
COc1ccccc1N was tested, and the outcome was “inactive”.
